Test results taken from PubChem BioAssay (NCATS).
Where “and” joins values, the source holds several entries; their conditions need not be identical. Equal entries are not always repeated. Records with an inconclusive call do not appear. Calls of active or inactive are those of the source. The call rests on the fitted dose curve; in most records, active means well fitted curve in the direction sought with a large enough effect; inconclusive means small, poorly fitted or top-dose-only effect, or another doubt; inactive means no such curve, though single readings can be large; an effect the other way counts as inactive or inconclusive. Peptide text beside a SMILES is read from it.

How the values were obtained:
[1] = qHTS of pediatric cancer cell lines to identify multiple opportunities for drug repurposing: Primary screen for A673 cells (AID 1347092); further: nearly all actives have a fitted effect of over 45% in size
How it was run: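 Titration-based qHTS on A673 cells: MIPE compounds spanned 11 points (0.78 nM to 46 µM final), NPC compounds 8 points (0.59 nM to 46 µM final). Viability after 48 h was measured by ATP luminescence.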

[2] = qHTS of pediatric cancer cell lines to identify multiple opportunities for drug repurposing: Primary screen for SK-N-MC cells (AID 1347093)
How it was run: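 Metabolically active cells were quantified by ATP-dependent luminescence (CellTiter-Glo, 15 min at room temperature) following 48 h treatment. Cells had been plated at 500-1,000 per well and settled for 5 h beforehand.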

[3] = qHTS of pediatric cancer cell lines to identify multiple opportunities for drug repurposing: Primary screen for BT-37 cells (AID 1347094)
How it was run: (§1)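 500-1,000 cells/well; 5 h pre-incubation 37 °C/5% CO2; compound pinned; 48 h; CellTiter-Glo, 15 min RT; luminescence. MIPE 11-pt from 0.78 nM, NPC 8-pt from 0.59 nM final. Bortezomib 2.3 µM final as positive control.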

[4] = qHTS of pediatric cancer cell lines to identify multiple opportunities for drug repurposing: Primary screen for NB-EBc1 cells (AID 1347095)
How it was run: as §1

[5] = qHTS of pediatric cancer cell lines to identify multiple opportunities for drug repurposing: Primary screen for U-2 OS cells (AID 1347096); further: nearly all actives have a fitted effect of over 50% in size
How it was run: (§2)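 Cells (500-1,000/well) rested 5 h, then received compounds for 48 h; metabolically active cells were measured by CellTiter-Glo luminescence. Final concentrations spanned up to 46 µM (MIPE, 11-point) or 0.59 nM-46 µM (NPC, 8-point) in primary screens, 11-point in follow-ups.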

[6] = qHTS of pediatric cancer cell lines to identify multiple opportunities for drug repurposing: Primary screen for Saos-2 cells (AID 1347097); further: nearly all actives have a fitted effect of over 40% in size
How it was run: as §1

[7] = qHTS of pediatric cancer cell lines to identify multiple opportunities for drug repurposing: Primary screen for SK-N-SH cells (AID 1347098); further: nearly all actives have a fitted effect of over 65% in size
How it was run: as §2

[8] = qHTS of pediatric cancer cell lines to identify multiple opportunities for drug repurposing: Primary screen for NB1643 cells (AID 1347099); further: nearly all actives have a fitted effect of over 50% in size
How it was run: as §1

[9] = qHTS of pediatric cancer cell lines to identify multiple opportunities for drug repurposing: Primary screen for LAN-5 cells (AID 1347100)
How it was run: as §2

[10] = qHTS of pediatric cancer cell lines to identify multiple opportunities for drug repurposing: Primary screen for BT-12 cells (AID 1347101); further: nearly all actives have a fitted effect of over 25% in size
How it was run: as §2

Measured: Potency
Potency means the concentration at half of the fitted maximal effect.

CCN(CC)CCOc1ccc(Nc2ncc3cc(-c4c(Cl)cccc4Cl)c(=O)n(C)c3n2)cc1
active: [1] 0.118 µM | [2] 0.105 µM | [3] 6.11 µM | [4] 1.48 µM | [5] 1.18 µM | [6] 0.296 µM | [7] 242 nM | [8] 3.72 µM | [9] 1.05 µM

COc1c(O)cc2c(c1O)[C@@H]1O[C@H](CO)[C@@H](O)[C@H](O)[C@H]1OC2=O
not listed: [6] | [10]
inactive: all other assays above

CN1C(C(=O)Nc2ccccn2)=C(O)c2sccc2S1(=O)=O
inactive: all assays above

CN(C)c1ccc2nc3ccc(=[N+](C)C)cc-3sc2c1
active: [1] 9.35 µM and 8.41 µM | [2] 1.18 µM and 1.19 µM | [3] 19.3 µM and 15.5 µM | [5] 10.6 µM | [6] 1.48 µM and 2.66 µM | [7] 3.41 µM and 5.45 µM | [8] 10.6 µM | [9] 1.68 µM

Cc1cccc(-c2[nH]ncc2-c2ccc3ncccc3n2)n1
not listed: [3] | [10]
inactive: all other assays above

NC(=O)Cc1cccc(C(=O)c2ccccc2)c1N
not listed: [3]
inactive: all other assays above

Clc1ccc2c(N3CCN(CCCN4CCN(c5ccnc6cc(Cl)ccc56)CC4)CC3)ccnc2c1
not listed: [4] | [10]
inactive: all other assays above

O=C1NC(=O)C(c2ccccc2[N+](=O)[O-])=C1Nc1ccc(O)c(Cl)c1
active: [1] 5.9 µM | [2] 0.118 µM
inactive: [4] | [5] | [6]

N=C(N)c1ccc2cc(OC(=O)c3ccc(N=C(N)N)cc3)ccc2c1
not listed: [3] | [10]
inactive: all other assays above

COc1cc(C(C)=O)ccc1OCCCN1CCC(c2noc3cc(F)ccc23)CC1
not listed: [3] | [10]
inactive: all other assays above

O=c1c(O)c(-c2ccc(O)cc2O)oc2cc(O)cc(O)c12
not listed: [4] | [6] | [10]
inactive: all other assays above

c1cnc2cc3c(cc2n1)C1CNCC3C1
active: [2] 4.69 µM
inactive: [1] | [3] | [5] | [7] | [10]

Cc1ncc([N+](=O)[O-])n1CC(C)O (stereo unspecified)
not listed: [3]
inactive: all other assays above

Nc1ccn([C@@H]2O[C@H](CO)[C@@H](O)C2O)c(=O)n1 (stereo partly specified)
not listed: [4] | [6]
inactive: all other assays above

CN(C)[C@@H](CCOc1cccc2ccccc12)c1ccccc1
active: [2] 23.5 µM | [6] 26.4 µM
not listed: [3] | [10]
inactive: all other assays above

Cc1c(C(=O)NN2CCCCC2)nn(-c2ccc(Cl)cc2Cl)c1-c1ccc(Cl)cc1
active: [1] 4.69 µM | [2] 21.1 µM and 7.43 µM | [3] 3.85 µM | [7] 27.3 µM and 30.4 µM | [9] 3.72 µM
inactive: [5]

Clc1ccc(C(Cn2ccnc2)OCc2ccsc2Cl)c(Cl)c1 (stereo unspecified)
inactive: [5] | [7]
active: [1] 23.5 µM | [2] 2.66 µM | [3] 0.001 µM | [8] 11.9 µM

CNC[C@H](O)c1ccc(O)c(O)c1
active: [1] 42.9 µM
not listed: [4] | [6] | [8]
inactive: all other assays above

CC1Cc2ccccc2N1NC(=O)c1ccc(Cl)c(S(N)(=O)=O)c1 (stereo unspecified)
not listed: [3] | [6]
inactive: all other assays above

CC(C)[C@H](N)C(=O)OCCOCn1cnc2c(=O)[nH]c(N)nc21
not listed: [4] | [6]
inactive: all other assays above

NC(=NCc1ccccc1)NC(=O)c1nc(Cl)c(N)nc1N
active: [1] 5.9 µM | [2] 1.18 µM | [8] 9.35 µM
not listed: [4]
inactive: all other assays above

Nc1ccc(S(N)(=O)=O)cc1
not listed: [4]
inactive: all other assays above

CCN(CC)C(=S)SSC(=S)N(CC)CC
active: [1] 11.8 nM and 19.7 nM | [2] 18.7 nM and 49.5 nM and 119 nM | [3] 24.3 nM and 815 nM | [5] 0.0743 µM | [6] 13.2 nM and 62.4 nM and 211 nM | [7] 114 nM | [8] 83.3 nM and 124 nM and 668 nM | [9] 23.5 nM and 39.4 nM | [10] 15.3 nM and 72.7 nM and 174 nM

CN(C)CCc1c[nH]c2ccc(Cn3cncn3)cc12
active: [3] 19.3 µM | [6] 11.8 µM
not listed: [4] | [10]
inactive: all other assays above

COC1=C(OC)C(=O)C(CCCCCCCCCCO)=C(C)C1=O
inactive: [2] | [3] | [5] | [7] | [8]
active: [1] 26.6 µM and 23.5 µM

CC(=O)NC[C@H]1CN(c2ccc(N3CCOCC3)c(F)c2)C(=O)O1
not listed: [4] | [7]
inactive: all other assays above

COC(=O)[C@H](Cc1ccccc1)NC(=O)[C@@H](N)CC(=O)O (H-Asp-Phe-OMe)
not listed: [3]
inactive: all other assays above

NS(=O)(=O)c1cc(C(=O)O)c(NCc2ccco2)cc1Cl
not listed: [4] | [10]
inactive: all other assays above

CC(C)(S)[C@@H](N)C(=O)O
not listed: [3] | [10]
inactive: all other assays above

C=C(c1ccc(C(=O)O)cc1)c1cc2c(cc1C)C(C)(C)CCC2(C)C
active: [2] 2.11 µM
not listed: [4]
inactive: all other assays above

Cc1nccn1CC1CCc2c(c3ccccc3n2C)C1=O (stereo unspecified)
not listed: [4] | [6] | [8]
inactive: all other assays above

Nc1cc(C(Cl)=C(Cl)Cl)c(S(N)(=O)=O)cc1S(N)(=O)=O
not listed: [4] | [10]
inactive: all other assays above

COc1cc2c(cc1OC)C1CC(=O)C(CC(C)C)CN1CC2 (stereo unspecified)
not listed: [3] | [10]
inactive: all other assays above

Oc1ccc(-c2nc(-c3ccc(F)cc3)c(-c3ccncc3)[nH]2)cc1
active: [1] 14.8 µM | [2] 2.35 µM | [8] 10.5 µM
inactive: [3] | [5] | [10]

CC1=C(C(=O)O)N2C(=O)[C@@H](NC(=O)[C@H](N)C3=CCC=CC3)[C@H]2SC1
not listed: [4]
inactive: all other assays above

CNC[C@@H](O)[C@@H](O)[C@H](O)[C@H](O)CO
active: [2] 23.5 µM
not listed: [4] | [10]
inactive: all other assays above

COCCCOc1ccnc(CS(=O)c2nc3ccccc3[nH]2)c1C (stereo unspecified)
not listed: [3] | [6]
inactive: all other assays above
